From PubChem
Shown is part of a subset that was picked to be rich in hits.
STK33 inh: inhibitors of human STK33 kinase; Q9BYT3; ADP-Glo luminescence, MBP substrate; inhibition, % at 12.5 µM; 27,000 compounds, 0.44% hits; in the data active means inhibition above about 20%
Target sequence (Q9BYT3 whole entry, looked up): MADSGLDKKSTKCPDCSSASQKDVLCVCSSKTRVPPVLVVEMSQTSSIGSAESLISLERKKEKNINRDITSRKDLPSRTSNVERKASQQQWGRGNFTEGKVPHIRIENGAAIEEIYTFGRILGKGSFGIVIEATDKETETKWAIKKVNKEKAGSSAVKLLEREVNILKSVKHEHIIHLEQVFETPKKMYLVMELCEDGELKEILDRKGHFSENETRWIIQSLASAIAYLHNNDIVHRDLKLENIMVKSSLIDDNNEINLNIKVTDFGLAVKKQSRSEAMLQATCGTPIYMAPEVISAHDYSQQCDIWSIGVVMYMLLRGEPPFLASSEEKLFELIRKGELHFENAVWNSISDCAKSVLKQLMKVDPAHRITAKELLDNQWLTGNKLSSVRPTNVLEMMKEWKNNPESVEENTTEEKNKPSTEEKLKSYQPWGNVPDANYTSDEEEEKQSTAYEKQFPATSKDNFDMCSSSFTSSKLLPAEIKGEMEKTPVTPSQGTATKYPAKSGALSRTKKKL
NOMO-1 viab: STK33 inhibitor candidate reducing NOMO-1 cell viability; NOMO-1 AML viability, CellTiter-Glo luminescence, 72 h; inhibition, % (no concentration beside the values); 37,000 compounds, 7.5% hits; in the data active means inhibition above about 80%
PD-1 reverse act: activators reversing PD-1 mediated T-cell inhibition. primary human CD4 T cells, PD-L1 beads, CellTiter-Glo 96 h. activation, % (concentration not given with the values). 29,000 tested, under 10 active; call rule not given here
Of the large screens only hits and unclear results are named; the others gave an inactive call; ! = a repeat was not active.

C[C@@H]1CN([C@@H](C)CO)C(=O)c2cccc(NC(=O)Nc3ccccc3)c2O[C@H]1CN(C)CC1CCCCC1	NOMO-1 viab 93 (no result: STK33 inh, PD-1 reverse act)
C[C@H]1CN([C@@H](C)CO)C(=O)c2cc(NC(=O)Nc3ccccc3)ccc2O[C@H]1CN(C)Cc1ccc2c(c1)OCO2	NOMO-1 viab 92.0
COc1c(OC)c(O)c2c(=O)cc(-c3ccc(O)cc3)oc2c1OC	STK33 inh 29.3, NOMO-1 viab 114.9
CCc1ccccc1NC(=O)CSc1nnc(-c2ccccc2)n1C	none
C[C@H]1CN([C@@H](C)CO)C(=O)Cc2cc(NC(=O)Nc3cccc4ccccc34)ccc2O[C@@H]1CN(C)CC1CCCCC1	NOMO-1 viab 136
COc1cc2oc(-c3ccccc3)cc(=O)c2c(O)c1OC	none
C[C@@H]1CN([C@@H](C)CO)C(=O)c2cccc(NS(=O)(=O)c3ccc(Cl)cc3)c2O[C@@H]1CN(C)Cc1ccc(-c2ccccc2)cc1	NOMO-1 viab 115 (no result: STK33 inh)
Cc1cc([N+](=O)[O-])ccc1NC(=O)CSc1nnnn1-c1ccccc1	none
COc1ccc(CCn2c(=S)[nH]c3cc(C(F)(F)F)ccc32)cc1OC	none
Nc1cc(N)cc(C(=O)OCN2C(=O)c3ccccc3C2=O)c1	none (no result: STK33 inh)
O=[N+]([O-])c1ccc(NC(=S)NCCCn2ccnc2)cc1	none (no result: PD-1 reverse act)
Cc1ccc2c(CC(=O)Nc3cccc([N+](=O)[O-])c3)coc2c1C	none
Cc1nc(Oc2ccc(NC(=O)c3ccccc3)cc2)c2c3c(sc2n1)CCC3	NOMO-1 viab 133 (no result: STK33 inh)
Cc1ccc(N(CC(=O)Nc2ccccc2-c2ccccc2)S(C)(=O)=O)cc1	none
CCC(Sc1nnc(C)s1)C(=O)Nc1ccc(Cl)cc1 (stereo not given)	none
O=C(CC1Nc2cccc3cccc(c23)NC1=O)Nc1cccc([N+](=O)[O-])c1 (stereo not given)	none
COc1cccc(NC(=O)CSc2nc(-c3ccccc3)c(-c3ccccc3)[nH]2)c1	none
COc1ccccc1NC(=O)CSc1n[nH]c(-c2ccncc2)n1	none
O=C(O)c1ccc2nc(CCc3nc4ccc(C(=O)O)cc4[nH]3)[nH]c2c1	none (no result: STK33 inh)
COc1ccc(NC(=O)Nc2ccc3c(c2)CC(=O)N([C@@H](C)CO)C[C@@H](C)[C@@H](CN(C)S(=O)(=O)c2ccc(F)cc2)O3)cc1	none
Cc1cc(OCC(=O)Nc2cccc3ncccc23)ccc1Cl	none
CN1CCN(CCCN2c3ccccc3Sc3ccc(Cl)cc32)CC1	NOMO-1 viab 105.7! (no result: PD-1 reverse act)
CCCc1cc(=O)[nH]c(SCC(=O)Nc2ccc(Cl)c(Cl)c2)n1	none
O=C(CCN1C(=O)C2C3C=CC(C4CC34)C2C1=O)Nc1ccc(Br)cc1Cl (stereo not given)	none (no result: PD-1 reverse act)
C[C@H]1CN([C@@H](C)CO)C(=O)c2cc(NC(=O)Nc3cccc4ccccc34)ccc2O[C@H]1CN(C)Cc1ccc(C(F)(F)F)cc1	none
C[C@H]1CN([C@@H](C)CO)C(=O)c2cc(NC(=O)Nc3ccccc3)ccc2O[C@H]1CN(C)CC1CCCCC1	none
COc1cc(CCC(C)NC(=O)c2ccco2)ccc1OC(=O)c1ccco1 (stereo not given)	none
C[C@H](CO)N1C[C@H](C)[C@H](CN(C)Cc2ccc3c(c2)OCO3)Oc2ccc(NC(=O)Cc3ccccc3)cc2C1=O	NOMO-1 viab 108.7 (no result: STK33 inh)
Cc1noc(C)c1S(=O)(=O)Nc1ccc2c(c1)C(=O)N([C@H](C)CO)C[C@@H](C)[C@@H](CN(C)Cc1ccc(Oc3ccccc3)cc1)O2	NOMO-1 viab 105 (no result: STK33 inh)
C[C@H]1CN([C@@H](C)CO)C(=O)c2cc(NC(=O)Nc3ccccc3)ccc2O[C@@H]1CN(C)Cc1ccc(Oc2ccccc2)cc1	NOMO-1 viab 97 (no result: STK33 inh)
CCn1c(SCC(=O)c2ccc(OC)cc2)nnc1-c1ccc(Cl)cc1	none
C[C@@H]1CCCCO[C@@H](CN(C)CC2CC2)[C@@H](C)CN([C@H](C)CO)C(=O)c2cc(NC(=O)Nc3ccc(C(F)(F)F)cc3)ccc2O1	NOMO-1 viab 119
Cn1c(SCC(=O)Nc2ccc(Oc3ccccc3)cc2)nnc1-c1cccs1	none
Cc1nn(CC(=O)Nc2cc(F)ccc2F)c(C)c1[N+](=O)[O-]	none (no result: PD-1 reverse act)
COc1ccc(NC(=O)Nc2ccc3c(c2)C(=O)N([C@@H](C)CO)C[C@H](C)[C@@H](CN(C)Cc2ccc(Cl)c(Cl)c2)O3)cc1	none (no result: STK33 inh)
Cc1onc(-c2ccccc2)c1C(=O)NCCCn1ccnc1	none
CC1CC[C@@]2(OC1)O[C@H]1CC3C4CC=C5C[C@@H](O[C@@H]6O[C@H](CO)[C@@H](O[C@@H]7O[C@@H](C)[C@H](O)[C@@H](O)[C@H]7O)[C@H](O)[C@H]6O[C@@H]6O[C@@H](C)[C@H](O)[C@@H](O)[C@H]6O)CC[C@]5(C)C4CC[C@]3(C)[C@@]1(O)[C@@H]2C (stereo not given in full)	NOMO-1 viab 119
Cc1nnc(SCC(=O)Nc2ccc(C#N)cc2)s1	none
Cc1cc(C2(c3cc(C)c(N)c(C)c3)CCCCC2)cc(C)c1N	NOMO-1 viab 122 (no result: STK33 inh)
